Measurements as given in PubChem BioAssay AID1159580 (chemical genetic matrix, 2015).
The campaign covered roughly 5,500 compounds. About 2,000 (36%) were called active. Roughly 18% stayed inconclusive and do not appear here. Rule as the data show it: active = normalized growth mostly below about 0.91 (no sharp cut-off); inconclusive = no clear call, values can overlap the other calls; inactive = mostly above about 0.92. The list shows a part of the results.

Experiment: chemical genetic growth profiling, strain panel (AID 1159580);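 also: tested at 20 µM; growth read once vehicle control cultures reached saturation at 30 °C; 1 = growth at the plate median or of vehicle wells; lower values mean less growth of the strain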
Details: S. cerevisiae deletion strains, growth OD

Measured: normalized growth

COc1ccc([C@@H]2Sc3ccccc3N(CCN(C)C)C(=O)[C@@H]2OC(C)=O)cc1
inactive: locus YAL013W, strain DEP1, active compounds read low 0.989 | locus YAL040C, strain CLN3, active compounds read low 1.01 | locus YCL061C, strain MRC1 (second series), active compounds read low 0.988 | locus YDR150W, strain NUM1, active compounds read low 1.01 | locus YDR363W, strain ESC2, active compounds read low 0.951 | locus YER002W, strain NOP16, active compounds read low 1.02 | locus YGR078C, strain PAC10, active compounds read low 0.961 | locus YGR229C, strain SMI1, active compounds read low 0.971 | locus YJR075W, strain HOC1, active compounds read low 1 | locus YMR263W, strain SAP30, active compounds read low 0.993 | locus YMR307W, strain GAS1, active compounds read low 1 | locus YNL153C, strain GIM3, active compounds read low 1.01 | locus YNL175C, strain NOP13, active compounds read low 0.99 | locus YNL197C, strain WHI3, active compounds read low 1.1 | locus YNL224C, strain SQS1, active compounds read low 1.02 | locus YNL322C, strain KRE1, active compounds read low 0.967 | locus YOR083W, strain WHI5 (second series), active compounds read low 1.03 | locus YPL055C, strain LGE1, active compounds read low 0.955 | locus YPL241C, strain CIN2, active compounds read low 0.988
